# PPARg SRC-2 ag: promotes SRC-2 coactivator recruitment by human PPARgamma; P37231; PPARgamma LBD-SRC-2 recruitment, biochemical; activation, % at 8 µM; 200,000 compounds, 0.34% hits;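 also: 0% = vehicle and 100% = reference agonist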
# Target sequence (P37231 whole entry, looked up, the tested form may be a part): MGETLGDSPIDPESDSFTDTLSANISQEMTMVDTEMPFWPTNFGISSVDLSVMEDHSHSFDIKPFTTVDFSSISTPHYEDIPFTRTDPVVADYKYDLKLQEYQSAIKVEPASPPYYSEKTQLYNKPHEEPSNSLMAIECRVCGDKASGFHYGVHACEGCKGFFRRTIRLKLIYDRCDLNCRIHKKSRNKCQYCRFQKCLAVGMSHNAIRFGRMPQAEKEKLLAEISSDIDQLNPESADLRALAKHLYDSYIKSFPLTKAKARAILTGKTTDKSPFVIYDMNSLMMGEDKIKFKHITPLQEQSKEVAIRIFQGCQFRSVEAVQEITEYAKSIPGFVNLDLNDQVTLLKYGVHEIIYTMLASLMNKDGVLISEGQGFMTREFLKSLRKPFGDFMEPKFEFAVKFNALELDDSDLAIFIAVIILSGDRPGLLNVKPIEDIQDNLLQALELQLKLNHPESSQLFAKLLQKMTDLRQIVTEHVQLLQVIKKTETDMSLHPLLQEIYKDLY
# SRC3 TRFRET art: flags TR-FRET format artefacts in PPARgamma SRC-3 recruitment agonist screen | TR-FRET ratio at 8 µM | TR-FRET artefact counter-screen, PPARgamma/SRC-3 format; hits give high values | 99,000 compounds, 0.39% hits; in the data active = TR-FRET ratio above about 2000
# TR-FRET SRC-2 ct: flags TR-FRET format artefacts in PPARgamma SRC-2 recruitment agonist screen | TR-FRET artefact counter-screen; hits give high values | TR-FRET ratio at 8 µM | 200,000 compounds, 0.4% hits | AID 1049; in the data active = TR-FRET ratio above about 2000
# PPARg SRC3 recr: promotes SRC-3 coactivator recruitment by human PPARgamma | P37231 | biochemical PPARgamma/SRC-3 coactivator recruitment assay | activation, % at 8 µM | 200,000 compounds, 0.26% hits; in the data active = activation above about 23%;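 also: 0% = DMSO and 100% = reference agonist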
# SRC1 TRFRET art: flags TR-FRET format artefacts in PPARgamma SRC-1 recruitment agonist screen. TR-FRET detection artefact counter-screen, emission ratio; hits give high values. TR-FRET ratio at 8 µM. 99,000 compounds, 0.34% hits. AID 1051; in the data active = TR-FRET ratio above about 2300
# PPARg SRC1 recr: promotes SRC-1 coactivator recruitment by human PPARgamma | AID 631 | P37231 | PPARgamma-SRC-1 coactivator recruitment biochemical assay | 200,000 compounds, 0.41% hits | activation, % at 8 µM; in the data active = activation above about 19%;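 also: 0% = DMSO and 100% = reference agonist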
# PPARg SRC2 conf: confirmation of agonists of SRC-2 recruitment by human PPARgamma | biochemical SRC-2 recruitment by PPARgamma | 790 compounds, 52% hits | activation, % at 8 µM | shares compounds with PPARg SRC3 recr;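 also: 0% = vehicle alone and 100% = reference agonist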
# PPARg SRC1 conf: confirmation of agonists of SRC-1 recruitment by human PPARgamma | shares compounds with PPARg SRC3 recr | PPARgamma–SRC-1 coactivator recruitment biochemical assay | activation, % at 8 µM | 790 compounds, 43% hits | AID 1300; in the data active = activation above about 20%;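 also: 0% = vehicle wells and 100% = reference agonist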
# PPARg SRC3 conf: confirmation of agonists of SRC-3 recruitment by human PPARgamma | 790 compounds, 29% hits | biochemical PPARgamma-SRC-3 coactivator recruitment, agonist mode | AID 1301 | activation, % at 8 µM | shares compounds with PPARg SRC3 recr; in the data active = activation above about 24%;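 also: 0% = vehicle wells and 100% = reference agonist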
# * hit, by the source's call; x = no result given. The list is not random: actives were taken first. Their share in the collection is about 0.9%. Rule as the data show it, unless noted: active = activation above about 22%; inactive = the rest.
SMILES,PPARg SRC-2 ag,SRC3 TRFRET art,TR-FRET SRC-2 ct,PPARg SRC3 recr,SRC1 TRFRET art,PPARg SRC1 recr,PPARg SRC2 conf,PPARg SRC1 conf,PPARg SRC3 conf
S=C(Nc1ccc(Cl)c(Cl)c1)NC1CCCCC1,-1,x,1550,-6,x,-4,x,x,x
CCc1ccc(C(=O)COC(=O)c2ccc(Cl)nc2)cc1,3,1433,1461,0,1854,-4,x,x,x
CC(C)=CCN1CCN(Cc2cn[nH]c2C2CCCCC2)CC1CCO (stereo unspecified),3,1795,1613,0,1597,5,x,x,x
Cc1ccc(C)n1-c1ccc(-c2nnc3n2CCCCC3)s1,11,x,1802,12,x,27*,23*,22*,14
Cn1c(=O)cc(SCC(=O)NCCCN2CCOCC2)c2ccc(Cl)cc21,65*,x,2615*,83*,x,60*,47*,31*,32*
Cc1cccc(CSc2nc(N)c(C#N)c(-c3cccs3)c2C#N)c1,23*,x,1646,20,x,7,14,8,8
CCn1c(=O)cc(SCC(=O)N2CCOCC2)c2ccccc21,55*,x,2862*,82*,x,45*,35*,22*,22
Cc1ccc(-n2c(SCC(=O)Nc3cc(S(=O)(=O)N4CCOCC4)ccc3Cl)nc3ccccc3c2=O)cc1,-6,1429,1481,0,1829,1,x,x,x
O=C(O)CN1C(=O)/C(=C\c2cn(CC(=O)N3CCOCC3)c3ccccc23)SC1=S,-2,1486,1614,-1,1694,2,x,x,x
COc1ccc(C(=O)NCc2ccc3c(c2)cc(C)n3C)cc1OC,6,1606,1671,-3,1553,-7,x,x,x
Cn1c(O)c(C(C#N)=C2N=c3ccccc3=N2)c2ccccc21,14,x,1631,16,x,22*,7,6,12
O=C(Nc1ccc(Cc2ccncc2)cc1)c1ccc(S(=O)(=O)N2CCCC2)cc1,-6,1530,1593,1,1973,-5,x,x,x
Cc1ccc(NC(=O)c2ccco2)c(NC(=O)C2CCCO2)c1 (stereo unspecified),4,1515,1570,1,1861,2,x,x,x
COc1ccc(-c2cc(-c3ccccc3)nc(SCC(=O)Nc3ncc(C)s3)c2C#N)cc1,-5,1299,1511,0,1750,-3,x,x,x
CC(C)(C)C(=O)N1CCC(O)(CS(=O)(=O)c2ccc(Cl)c(Cl)c2)CC1,10,1514,1622,7,1893,3,x,x,x
COc1cc(C(=O)NCc2ccc3c(c2)OCO3)ccc1OCc1c(C)noc1C,25*,x,1774,20,x,5,-1,0,-2
Cc1cc(N2C(=O)C(O)=C(C(=O)c3ccco3)C2c2ccc(O)cc2)no1 (stereo unspecified),8,x,1340,-11,x,0,x,x,x
CCOC(=O)N1CCC(NC(=O)CSc2cc(=O)n(C)c3ccccc23)CC1,49*,x,2545*,48*,x,47*,40*,26*,25*
COc1ccc2[nH]c3ccccc3c2c1,8,x,1426,-5,x,-3,x,x,x
N#Cc1c(-c2ccccc2)cc(C2CC2)nc1SCC(=O)c1cccs1,7,x,2112*,12,x,24*,53*,43*,26*
O=C(CCC1CCCN(c2ncccn2)C1)NCc1ccc(F)c(F)c1 (stereo unspecified),2,1716,1307,0,1586,2,x,x,x
Cc1ccc(/C=[N+](\[O-])c2ccc(N(C)C)cc2)c2nsnc12,10,1884,1862,11,2222,27*,17,12,8
CCc1ccc(NC(=O)c2c(C(=O)Nc3ccccc3)sc3nc(C)cc(=O)n23)cc1,6,1437,1524,-1,1642,7,x,x,x
COc1ccc2nc(SC)c(C#N)cc2c1,11,2738*,1641,27*,2037,8,75*,58*,43*
CCOC(=O)c1sc2nc(CC(=O)OC)nc(NCc3ccco3)c2c1C,6,x,1592,-4,x,0,x,x,x

# Screening data from PubChem.
